Data: PubChem BioAssay AID1159580 (chemical genetic matrix, 2015)
In all, about 5,500 compounds went through this assay and about 2,000 (36%) were called active. Not shown: some 18% with an inconclusive outcome. No stated cut-off is given here; in the data, active means normalized growth mostly below about 0.91 (no sharp cut-off); inconclusive means no clear call, values can overlap the other calls; inactive means mostly above about 0.92. This is one part of the list.

Experiment: chemical genetic growth profiling, strain panel (AID 1159580);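 further: tested at 20 µM; growth read once vehicle control cultures reached saturation at 30 °C; 1 = growth at the plate median or of vehicle wells; lower values mean less growth of the strain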
Settings: S. cerevisiae deletion strains, growth OD
[1] = locus YAR019C, strain CDC15, hits give low values
[2] = locus YBL105C, strain PKC1, hits give low values
[3] = locus YBR135W, strain CKS1, hits give low values
[4] = locus YBR136W, strain MEC1, hits give low values
[5] = locus YBR160W, strain CDC28, hits give low values
[6] = locus YDL017W, strain CDC7, hits give low values
[7] = locus YDL028C, strain MPS1, hits give low values
[8] = locus YDL101C, strain DUN1, hits give low values
[9] = locus YDL108W, strain KIN28, hits give low values
[10] = locus YDL132W, strain cdc53, hits give low values
[11] = locus YDL214C, strain PRR2, hits give low values
[12] = locus YDR052C, strain DBF4, hits give low values
[13] = locus YDR054C, strain cdc34, hits give low values
[14] = locus YDR226W, strain ADK1, hits give low values
[15] = locus YDR477W, strain SNF1, hits give low values
[16] = locus YER123W, strain YCK3, hits give low values
[17] = locus YER133W, strain GLC7, hits give low values
[18] = locus YFL009W, strain cdc4, hits give low values
[19] = locus YFL029C, strain CAK1, hits give low values
[20] = locus YFR003C, strain YPI1, hits give low values
[21] = locus YFR019W, strain FAB1, hits give low values
[22] = locus YFR028C, strain CDC14, hits give low values
[23] = locus YGR040W, strain KSS1, hits give low values
[24] = locus YGR052W, strain FMP48, hits give low values
[25] = locus YGR092W, strain DBF2, hits give low values
[26] = locus YHR030C, strain SLT2, hits give low values
[27] = locus YHR079C, strain IRE1, hits give low values
[28] = locus YHR082C, strain KSP1, hits give low values
[29] = locus YHR205W, strain SCH9, hits give low values
[30] = locus YIL147C, strain SLN1, hits give low values
[31] = locus YJL095W, strain BCK1, hits give low values
[32] = locus YJL128C, strain PBS2, hits give low values
[33] = locus YJL157C, strain FAR1, hits give low values
[34] = locus YJR016C, strain ILV3, hits give low values
[35] = locus YJR066W, strain TOR1 (second series), hits give low values
[36] = locus YJR066W, strain TOR1, hits give low values
[37] = locus YKL048C, strain ELM1, hits give low values
[38] = locus YKL067W, strain YNK1, hits give low values
[39] = locus YKL101W, strain HSL1, hits give low values
[40] = locus YKL193C, strain SDS22, hits give low values
[41] = locus YKL203C, strain TOR2, hits give low values
[42] = locus YLR113W, strain HOG1, hits give low values
[43] = locus YLR133W, strain CKI1, hits give low values
[44] = locus YLR403W, strain SFP1, hits give low values
[45] = locus YML070W, strain DAK1, hits give low values
[46] = locus YMR001C, strain CDC5, hits give low values
[47] = locus YMR205C, strain PFK2 (second series), hits give low values
[48] = locus YMR277W, strain FCP1, hits give low values
[49] = locus YNL006W, strain LST8, hits give low values
[50] = locus YNL020C, strain ARK1, hits give low values
[51] = locus YNL161W, strain CBK1, hits give low values
[52] = locus YNL183C, strain NPR1, hits give low values
[53] = locus YNL207W, strain RIO2, hits give low values
[54] = locus YNL222W, strain SSU72, hits give low values
[55] = locus YNL307C, strain MCK1 (second series), hits give low values
[56] = locus YOL078W, strain AVO1, hits give low values
[57] = locus YOL136C, strain PFK27, hits give low values
[58] = locus YOR061W, strain CKA2, hits give low values
[59] = locus YOR119C, strain RIO1, hits give low values
[60] = locus YOR231W, strain MKK1, hits give low values
[61] = locus YOR329C, strain SCD5, hits give low values
[62] = locus YPL031C, strain PHO85, hits give low values
[63] = locus YPL153C, strain RAD53, hits give low values
[64] = locus YPL204W, strain HRR25, hits give low values
[65] = locus YPL209C, strain IPL1, hits give low values
[66] = locus YPL256C, strain CLN2, hits give low values
[67] = locus YPR025C, strain CCL1, hits give low values
[68] = locus YPR106W, strain ISR1, hits give low values
[69] = locus YPR111W, strain DBF20, hits give low values
[70] = strain NNK1, hits give low values
[71] = strain TSCII, hits give low values

Measured: normalized growth

Cc1cc(C(=O)O/N=C(/N)c2ccc(C(C)(C)C)cc2)no1
active: [26] 0.77 | [42] 0.789
inactive: [1] 0.972 | [2] 0.979 | [3] 0.975 | [4] 0.985 | [5] 0.979 | [6] 0.993 | [7] 0.971 | [8] 0.993 | [9] 0.976 | [10] 0.975 | [11] 0.909 | [12] 0.986 | [13] 0.963 | [14] 0.983 | [15] 0.911 | [16] 0.901 | [17] 0.882 | [18] 0.952 | [19] 0.969 | [20] 0.986 | [21] 0.922 | [22] 0.98 | [23] 0.956 | [24] 0.958 | [25] 0.906 | [27] 0.789 | [28] 0.939 | [29] 0.822 | [30] 0.982 | [31] 0.772 | [32] 0.938 | [33] 0.923 | [34] 0.98 | [35] 0.738 | [36] 0.722 | [37] 1.05 | [38] 0.921 | [39] 1.01 | [40] 0.978 | [41] 0.88 | [43] 0.943 | [44] 0.852 | [45] 0.915 | [46] 0.974 | [47] 0.916 | [48] 0.961 | [49] 0.972 | [50] 0.942 | [51] 0.983 | [52] 0.782 | [53] 0.979 | [54] 0.969 | [55] 0.939 | [56] 0.979 | [57] 0.959 | [58] 0.93 | [59] 0.911 | [60] 0.803 | [61] 0.987 | [62] 0.901 | [63] 0.893 | [64] 0.914 | [65] 0.974 | [66] 0.884 | [67] 0.973 | [68] 0.98 | [69] 0.964 | [70] 0.999 | [71] 0.966

Cc1cc(C(=O)O/N=C(/N)c2ccc([N+](=O)[O-])o2)no1
active: [25] 0.178 | [26] 0.218 | [42] 0.757 | [60] 0.567 | [66] 0.741
inactive: [1] 0.961 | [2] 0.968 | [3] 0.963 | [4] 0.962 | [5] 0.951 | [6] 0.963 | [7] 0.931 | [8] 0.964 | [9] 0.949 | [10] 0.968 | [11] 0.887 | [12] 0.919 | [13] 0.991 | [14] 0.927 | [15] 0.918 | [16] 0.87 | [17] 0.963 | [18] 0.97 | [19] 0.965 | [20] 0.955 | [21] 0.877 | [22] 0.938 | [23] 0.848 | [24] 0.869 | [27] 0.832 | [28] 0.892 | [29] 0.745 | [30] 0.946 | [31] 0.796 | [32] 0.895 | [33] 0.914 | [34] 0.953 | [35] 0.822 | [36] 0.809 | [37] 0.831 | [38] 0.868 | [39] 0.83 | [40] 0.962 | [41] 0.99 | [43] 0.894 | [44] 0.927 | [45] 0.846 | [46] 0.963 | [47] 0.938 | [48] 0.941 | [49] 0.979 | [50] 0.885 | [51] 0.967 | [52] 0.898 | [53] 0.948 | [54] 0.957 | [55] 0.825 | [56] 0.952 | [57] 0.873 | [58] 0.866 | [59] 0.888 | [61] 0.965 | [62] 0.92 | [63] 0.949 | [64] 0.946 | [65] 0.964 | [67] 0.97 | [68] 0.936 | [69] 0.896 | [70] 0.94 | [71] 0.965

N/C(=N\OC(=O)c1ccno1)c1ccc(C(F)(F)F)cc1
inactive: locus YAL013W, strain DEP1, hits give low values 0.951 | locus YBR229C, strain ROT2, hits give low values 0.992 | locus YCL061C, strain MRC1, hits give low values 0.974 | [8] 1.02 | locus YDR150W, strain NUM1, hits give low values 0.978 | locus YEL061C, strain CIN8, hits give low values 1 | locus YGR078C, strain PAC10, hits give low values 0.971 | locus YGR229C, strain SMI1, hits give low values 1.02 | [26] 0.888 | locus YHR087W, strain rtc3, hits give low values 0.966 | locus YJL187C, strain SWE1, hits give low values 0.993 | locus YJR043C, strain POL32, hits give low values 0.988 | locus YJR075W, strain HOC1, hits give low values 1.01 | locus YKL190W, strain CNB1, hits give low values 1.01 | locus YLR039C, strain RIC1, hits give low values 0.91 | locus YLR058C, strain SHM2 (second series), hits give low values 0.988 | locus YLR085C, strain ARP6, hits give low values 1.06 | locus YLR262C, strain YPT6, hits give low values 0.944 | locus YML094W, strain GIM5, hits give low values 0.95 | locus YMR219W, strain ESC1, hits give low values 0.996 | locus YMR263W, strain SAP30, hits give low values 0.98 | locus YMR307W, strain GAS1, hits give low values 1.17 | locus YNL153C, strain GIM3, hits give low values 0.973 | locus YNL298W, strain CLA4 (second series), hits give low values 0.949 | locus YNL322C, strain KRE1, hits give low values 0.987 | locus YNR030W, strain Alg12, hits give low values 0.939 | locus YOL006C, strain TOP1, hits give low values 0.939 | locus YPL055C, strain LGE1, hits give low values 0.839 | locus YPL241C, strain CIN2, hits give low values 1.03 | locus YPR135W, strain CTF4, hits give low values 0.82
